Bioassay records deposited in PubChem by National Center for Advancing Translational Sciences (NCATS).
Pf growth 48h: Primary qHTS for delayed death inhibitors of the malarial parasite plastid, 48 hour incubation; AID 504832, 2011; Potency, µM (top dose mostly 28.7 µM), for the others: at the top dose activity change, negative = inhibition, usual class: inhibitors; hit rate 5.9% among 310,000; P. falciparum luciferase growth in erythrocytes, 48 h; further: on the % scale 0 is the no-effect control and ±100 the full control effect
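Read-out is firefly luciferase luminescence from an integrated reporter in P. falciparum, so falling signal marks reduced parasite growth. Infected erythrocytes were at 2% hematocrit and 0.1% parasitemia (final) in Albumax-supplemented RPMI 1640.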
SARS PLP yeast: qHTS of Yeast-based Assay for SARS-CoV PLP. S. cerevisiae expressing SARS-CoV PLpro, growth rescue. Potency, µM (titrated, usually from 32.9 µM), without a hit: at the top dose activity, positive = growth rescue, actives largely listed as activators. hit rate 0.19% among 330,000. AID 485353, 2010; calls by dose curve; further: 0% is about no effect; nearly all actives have a fitted effect of over 55% in size
Sm TGR block: qHTS Assay for the Inhibitors of Schistosoma Mansoni Peroxiredoxins; Schistosoma mansoni thioredoxin glutathione reductase (TGR), Q962Y6; purified TGR, DTNB reduction, TNB absorbance 405 nm; Potency, µM (highest dose often 114 µM), inactives show at the top dose activity change, negative = inhibition, hits mostly inhibitors; hit rate 3% among 360,000; further: on the % scale 0 is the no-effect control and ±100 the full control effect; nearly all actives have a fitted effect of over 60% in size
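TGR 20 nM + NADPH 100 uM (dispensed conc.), cpd preinc 15 min RT; start with NADPH (500 uM addition) then DTNB (15 mM addition). Kinetic TNB absorbance, 405 nm filter. Four-parameter Hill fit across titration.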
Pf growth 96h: Primary qHTS for delayed death inhibitors of the malarial parasite plastid, 96 hour incubation; P. falciparum luciferase reporter growth, 96 h; Potency, µM (highest dose often 28.7 µM), for inactives: at the highest dose activity change, negative = inhibition, usual class: inhibitors; hit rate 6.9% among 320,000; AID 504834, 2011; further: on the % scale 0 is the no-effect control and ±100 the full control effect
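P. falciparum expressing integrated firefly luciferase, in erythrocytes at 2% hematocrit, 0.05% parasitemia, incubated with compounds 96 h at 37 C, 5% CO2. Growth inhibition read as loss of luminescence; two-generation exposure targets delayed-death apicoplast inhibitors.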
Numbers without * were called inactive; i = inactive; ? = inconclusive; . = no result given; ! = a repeat was not active; [ ] = dose if it differs, or a comment. Only some compounds are listed: those with a hit (about 12% of all), similar ones and a draw of the others. Unless noted, the call rests on the fitted dose curve; in most records, active means well fitted curve in the direction sought with a large enough effect; inconclusive means small, poorly fitted or top-dose-only effect, or another doubt; inactive means no such curve, though single readings can be large; an effect the other way counts as inactive or inconclusive. Potency means the concentration at half of the fitted maximal effect.

SMILES	Pf growth 48h	SARS PLP yeast	Sm TGR block	Pf growth 96h
COc1cc(Nc2cc(C)nc3ncnn23)cc(OC)c1	8.3µM*	2%	0%	10%
COc1ccccc1CN1CC(C(=O)NCc2cnn(C)c2)CCC1=O (stereo unspecified)	10%	-1%	-8%	6.6µM*
Cc1onc(-c2ccccc2)c1-c1ccnn1S(=O)(=O)c1ccc(Cl)cc1	?	-3%	-1%	3.3µM*
COc1cc(CCN2C(=O)c3cccc4cccc(c34)C2=O)c(S(=O)(=O)NCCO)cc1OC	?	3%	-7%	?
CCc1ccc(C2CC(=O)N3CN(c4ccccc4)CSC3=C2C#N)cc1 (stereo unspecified)	.	-1%	35µM*	265%
CCCOc1ccc(-c2c(C(=O)N/N=C/c3ccncc3)nnn2-c2nonc2N)cc1	29%	-1%	4%	16%
Cc1ccc(N2CCN(C(=S)Nc3ccccc3C)CC2)cc1	11%	0%	5%	-4%
Cc1ccc(C(C)C)c(OCC(=O)NN=C2CCCC(=O)C2)c1	.	-6%	.	.
COc1ccc(NC(=O)CSc2ccc(NC(C)=O)cc2)cc1S(=O)(=O)N1CCOCC1	.	1%	.	.
CCc1ccc(-c2nc(CS(=O)CC(=O)NCCCN3CCOCC3)c(C)o2)cc1 (stereo unspecified)	67%	-2%	35µM*	7.4µM*
O=C(CCN1CCCC1Cc1ccccc1)c1ccc2c(c1)OCCO2 (stereo unspecified)	6%	.	0.32µM*	?
Cc1cc(C)cc(NC(=O)C2CCCN(c3nnc(-n4c(C)ccc4C)s3)C2)c1 (stereo unspecified)	.	.	-15%	.
NC(=O)c1ccccc1NC(=O)c1cc(S(=O)(=O)N2CCCCC2)ccc1N1CCOCC1	13µM*	-11%	-13%	6.6µM*
CCn1c(=NC(=O)c2ccc(S(=O)(=O)N3CCCC3)cc2)sc2cc(Br)ccc21	.	.	-2%	.
N#CCCN1CCN(C2=NC(=O)C(=C3CCCCC3)S2)CC1	0%	13%	1%	2.6µM*
Cc1ccc(OCC(=O)Nc2ccc3oc(=O)ccc3c2)c(C)c1	0%	-7%	6%	?
CN(C)C(=O)[C@H]1C[C@H]1[C@@H](O)[C@H](CO)NC(=O)[C@H](Cc1ccccc1)NC(=O)OC(C)(C)C	15%	-9%	4%	-26%
O=C(COC(=O)c1cc(S(=O)(=O)N2CCCCC2)ccc1N1CCOCC1)c1ccccc1	8.3µM*	-2%	0%	?
CCc1ccc(-c2cc(C)no2)cc1S(=O)(=O)NCCN1CCC(C)CC1	?	11%	3%	8%
COc1ccccc1C(CC(N)=O)c1ccco1 (stereo unspecified)	10%	22%	-6%	?
COc1ccc(N2CCN(C3CC(=O)N(Cc4ccc(N5CCCC5=O)cc4)C3=O)CC2)cc1 (stereo unspecified)	?	7%	0%	29%
CC(NC(C)c1ccccc1Cl)C(=O)Nc1cccc(S(=O)(=O)N2CCCCC2)c1 (stereo unspecified)	10µM*	-2%	8%	13µM*
Oc1ccc(Cl)cc1-c1cc(-c2ccccc2)n[nH]1	7.4µM*	-24%	7%	-29%
Cc1ccccc1-n1c(C)nnc1SCc1cc(=O)oc2ccc3ccccc3c12	10%	-1%	-32%	15µM*
COCc1c(Br)c(C)nc2sc3c(=O)n(-c4cccc(Br)c4)nnc3c12	.	.	0%	.
SMILES	Pf growth 48h	SARS PLP yeast	Sm TGR block	Pf growth 96h
CC(=O)c1cccc(Nc2cc(C)nc3c(C)cccc23)c1	12µM*	2%	0%	-105%
CCc1ccc2oc(C(=O)NC3CCS(=O)(=O)C3)cc(=O)c2c1 (stereo unspecified)	34%	.	-5%	-5%
CCOC(=O)c1ccccc1NC(=O)C1CCN(c2ncnc3sc(C)c(C)c23)CC1	10µM*	.	-4%	-14%
N#CCC(=O)Nc1ccc(C(=O)NCCc2c[nH]c3ccccc23)cc1	13µM*	1%	-7%	7.4µM*
CCOc1cc(/C=C2\SC(=N)N(c3nccs3)C2=O)ccc1OCCN1CCOCC1	?	-7%	4%	4.1µM*
COC(=O)CCC(=O)OC1(C)C(=O)C=C2C=C(C3CC3)N(Cc3ccc(OC)cc3)C=C2C1=O (stereo unspecified)	?	2%	-1%	?
CCOC(=O)C1(Cc2cccc(F)c2)CCN(Cc2nc(CC)[nH]c2C)CC1	3.3µM*	0%	-36%	42%
COc1ccc(CN(C)CC(O)COc2ccc(-c3ccccc3)cc2)cc1OC (stereo unspecified)	?	-18%	-3%	0%
COc1cc(/C=N/NC(=O)COc2ccc([N+](=O)[O-])cc2)ccc1OCC(=O)N1CCOCC1	?	-1%	6%	49%
CC1=NN(C(N)=S)C(=O)C1N=Nc1ccc(F)cc1 (stereo unspecified)	1.9µM*	1%	-4%	19%
COc1ccc(CCNS(=O)(=O)CCNC(=O)c2ccc(OC)cc2)cc1	48%	0%	2%	26%
CCOc1ccc(S(=O)(=O)N(C)c2ccc(OCC(=O)NCCc3ccc(OC)cc3)cc2)cc1	93%	1%	-6%	3.3µM*
CSc1sc(-c2n[nH]c(=S)n2C)c2c1C=CCC2	?	17%	25µM*	5.9µM*
c1ccc(C2[C@H]3CN(Cc4cccnc4)[C@H](c4ccccc4)C34CC2(c2cccnc2)C4)cc1 (stereo partly specified)	2.3µM*	-12%	-20%	2.9µM*
CCOc1ccc(C2/C(=C(/O)c3ccc4c(c3)CC(C)O4)C(=O)C(=O)N2CCCn2ccnc2)cc1OCC (stereo unspecified)	-6%	?	89µM*	?
Cc1cc(C)nc(NC(=O)c2cc(-c3ccc4c(c3)OCO4)nc3ccccc23)c1	?	-2%	1%	?
O=C(CSc1nnc(-c2cnccn2)n1Cc1ccco1)c1ccc2ccccc2c1	13%	0%	25µM*	10µM*
COc1ccc(S(=O)(=O)N(C)CC(=O)NCCc2ccccc2)cc1OC	?	0%	-7%	15µM*
Cc1ccc(NC(=O)CN2CCc3ccccc3C2)cc1S(=O)(=O)N(C)C	-8%	-1%	13%	-10%
CC12CCC(C(=O)NNc3ccccc3)(OC1=O)C2(C)C (stereo unspecified)	11%	0%	.	?
COc1ccc(CCN(C)Cc2c(O)ccc3cc(Br)ccc23)cc1OC	?	1%	4µM*	?
CCOC(=O)c1c(C)[nH]c(C)c1S(=O)(=O)NCC(=O)Nc1cccc(SC)c1	.	.	-1%	.
